{
  "source": "ChEMBL document CHEMBL4513216",
  "about": "“Probing the Open Global Health Chemical Diversity Library for Multistage-Active Starting Points for Next-Generation Antimalarials” (ACS Infect Dis, 2020)",
  "note": "The campaign covered roughly 69,000 compounds. About 8,600 (12%) showed an effect of 50% or more. What follows is part of a selection rich in strong results, with near analogues and random picks from the rest.",
  "data": [
    {"test_system": "Plasmodium berghei", "test": "Screen against P. berghei liver stage (PbLuc), transformed with Luciferase, at 10uM", "type": "functional, HepG2", "details": "tested at 10 uM", "units": {"INHIBITION": "%"}, "values": [
      {"compound": "Cc1cc(C)cc(-c2cccc(CC3(C(=O)O)CCOCC3)c2)c1", "INHIBITION": 38.7},
      {"compound": "CN(CC1(C)COC1)C(=O)c1cc(-c2ccn(C)n2)nc2ccccc12", "INHIBITION": 18.2545},
      {"compound": "CNC(=O)[C@@]12CCO[C@@H]1CCN(Cc1ccc3c(c1)OCO3)C2", "INHIBITION": 3.69},
      {"compound": "CN1CCC(Cc2cnc(CNC(=O)Cc3cccc(F)c3)cn2)CC1", "INHIBITION": 26.75},
      {"compound": "O=C(Nc1ccccc1)C1CCCN(c2cc(-n3cncn3)ncn2)C1", "note": "(configuration not stated)", "INHIBITION": 50.2},
      {"compound": "O=C(Cn1c(=O)oc2ccccc21)NCC1(O)CCc2ccccc21", "note": "(configuration not stated)", "INHIBITION": -27.3},
      {"compound": "COc1c(C2CCCN2C(=O)c2ccc(C#N)cc2)c(C)nn1C", "note": "(configuration not stated)", "INHIBITION": 7.67},
      {"compound": "COc1ccc(C)cc1CN(CC(N)=O)C(C)C", "INHIBITION": -4.63},
      {"compound": "COCCn1ccc2cc(NC(C)=O)ccc21", "INHIBITION": 18.2},
      {"compound": "CCN(CC)C(=O)Cn1cc(-c2nc(C(C)C)no2)nn1", "INHIBITION": -18.1},
      {"compound": "CC(C)c1nccc(CN2CCC(O)(CN3CCCCC3)C2)n1", "note": "(configuration not stated)", "INHIBITION": 32.5},
      {"compound": "CN(Cc1nccn1C)C(=O)c1cccc(CCC(C)(C)O)c1", "INHIBITION": 39.4},
      {"compound": "Cc1cnn(CC2CCCN2C(=O)c2n[nH]c(=O)c3ccccc23)c1", "note": "(configuration not stated)", "INHIBITION": -4.16},
      {"compound": "C[C@]1(O)CN(Cc2ccc(C(=O)O)cc2)CC[C@@H]1Oc1cccc(F)c1", "INHIBITION": 15.9},
      {"compound": "O=C(c1nnn(-c2ccc(Cl)cc2)n1)N(CCO)Cc1ccccc1", "INHIBITION": -23.5},
      {"compound": "CN1CCC(N(CCc2ccccc2)C(=O)c2ccc(CO)cc2)CC1", "INHIBITION": 25.2},
      {"compound": "CCOc1ccnc(N2CCN(C(=O)c3ccc(C#N)cc3)CC2)n1", "INHIBITION": 36.1},
      {"compound": "Cc1ccc(SC2CCCC2)c(C(=O)NCCO)c1", "INHIBITION": 90.7},
      {"compound": "O=C1Nc2ccccc2C12CCCN(Cc1ccc3c(c1)OCCO3)C2", "note": "(configuration not stated)", "INHIBITION": 43.3},
      {"compound": "Cc1oc(-c2nc(C#N)c(NC(C)C)o2)cc1S(=O)(=O)N1CCCCC1", "INHIBITION": 60.1},
      {"compound": "COCc1cccc(CNCc2c(C)nn(C)c2N2CCOCC2)c1", "INHIBITION": 27.4},
      {"compound": "CNC(=O)c1cn[nH]c1C1CCN(Cc2ccccc2F)C1", "note": "(configuration not stated)", "INHIBITION": -10.5},
      {"compound": "CSc1ncccc1C(=O)N1C[C@@H]2CC[C@H]1CN(c1ncccn1)C2", "INHIBITION": 15.1},
      {"compound": "Cc1ccc(O)c(CN(CCCn2ccnc2)Cc2ccc(C)s2)c1", "INHIBITION": 79.7},
      {"compound": "CC(C)(NS(C)(=O)=O)c1nc(-c2ccc(F)c(F)c2)no1", "INHIBITION": -7.02},
      {"compound": "CCc1cnc(CN(C)C2CCN(CC3CCOCC3)C2)o1", "note": "(configuration not stated)", "INHIBITION": 5.85},
      {"compound": "CCNC(=O)[C@@H]1C[C@H](NC(=O)c2cc(=O)[nH]c3ccc(C)cc23)CN1C", "INHIBITION": 29.4},
      {"compound": "CCN(CC)S(=O)(=O)N1CCCC(c2ccc(C(=O)O)cc2)C1", "note": "(configuration not stated)", "INHIBITION": 36.8},
      {"compound": "COc1ccc2c(c1OC)Cc1c-2nc(N)c(C#N)c1C1CCOC1", "note": "(configuration not stated)", "INHIBITION": 40.5},
      {"compound": "CCN(Cc1cnc(C)cn1)C1CCN(c2ccccc2)C1=O", "note": "(configuration not stated)", "INHIBITION": 15.2},
      {"compound": "CCn1nnc2c1C(COCCN(C)C)CN(S(=O)(=O)CC)C2", "note": "(configuration not stated)", "INHIBITION": 52.6},
      {"compound": "Cc1nccn1-c1ccc(C(C)NCCC(C)C)cc1", "note": "(configuration not stated)", "INHIBITION": 62.8}
    ]}
  ]
}
